{"source": "the supplement of paper PMC7726561", "sequences": {"B1": {"name": "unnamed (peptide)", "chain": "LLAEDDELHL"}, "B2": {"name": "unnamed (peptide)", "chain": "FLDHIIASV"}, "B3": {"name": "unnamed (peptide)", "chain": "ALAPGVRAV"}, "B4": {"name": "unnamed (peptide)", "chain": "YLPEDFIRVG"}, "B5": {"name": "unnamed (peptide)", "chain": "LLQEVEHQL"}, "B6": {"name": "unnamed (peptide)", "chain": "ALFPGDVDRL"}, "B7": {"name": "unnamed (peptide)", "chain": "WLIEDGKVVTV"}, "B8": {"name": "unnamed (peptide)", "chain": "AMNISVPQV"}, "B9": {"name": "unnamed (peptide)", "chain": "FLAELPGSLSL"}, "B10": {"name": "unnamed (peptide)", "chain": "ILEEKGLSQV"}, "B11": {"name": "unnamed (peptide)", "chain": "LLSDVRFVL"}, "B12": {"name": "unnamed (peptide)", "chain": "LLRDGIELV"}, "B13": {"name": "unnamed (peptide)", "chain": "AMSNLVPPVEL"}, "B14": {"name": "unnamed (peptide)", "chain": "RLGEAEGLMKV"}, "B15": {"name": "unnamed (peptide)", "chain": "FILDFYEKV"}, "B16": {"name": "unnamed (peptide)", "chain": "KIFEMGPVFTL"}}, "note": "Whole data set: some 1,100 sequences, median “thermal melting temperature (Tm) of peptide-HLA complex” near 58, cut for the lowest 2% near 42. Only a selection was taken, and the lowest values are over-represented in it overall.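 Note: lysates heated 10 min at 37–73 °C, complexes pulled down with pan-HLA I antibody, peptide signal by DIA-MS relative to 37 °C, Tm where half the complex is unfolded.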", "data": [{"biological_target": "HLA-A*02:01", "experiment": "thermal melting temperature (Tm) of peptide-HLA complex; higher = more thermostable pHLA complex", "settings": "C1R-A*02:01", "units": {"thermal melting temperature": "°C"}, "values": [{"sequence": "B1", "thermal melting temperature": 44.2}, {"sequence": "B2", "thermal melting temperature": 61.4}, {"sequence": "B3", "thermal melting temperature": 60.2}, {"sequence": "B4", "thermal melting temperature": 46.8}, {"sequence": "B5", "thermal melting temperature": 57.8}, {"sequence": "B6", "thermal melting temperature": 54.3}, {"sequence": "B7", "thermal melting temperature": 58.3}, {"sequence": "B8", "thermal melting temperature": 58.1}, {"sequence": "B9", "thermal melting temperature": 49.3}, {"sequence": "B10", "thermal melting temperature": 59.1}, {"sequence": "B11", "thermal melting temperature": 54.8}, {"sequence": "B12", "thermal melting temperature": 57.8}, {"sequence": "B13", "thermal melting temperature": 53.7}, {"sequence": "B14", "thermal melting temperature": 56.4}, {"sequence": "B15", "thermal melting temperature": 41.8}, {"sequence": "B16", "thermal melting temperature": 52.7}]}]}
